From the supplement of paper PMC6555819

test system: VDR:RXRa (NR concentration 270 nM, RXRa partner concentration 90 nM); assay: PBM binding z-score (relative to random genomic background probes); higher = stronger binding; sequences stand for … in GC…GCGATTGACAGCGTAGAATGAAGG
Description: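 Protein-binding microarray (Agilent 4x180K custom design, double-stranded 60-nt probes: 5' GC cap, 34-nt variable region, 24-nt constant primer region; full probe sequence given). Purified or IVT nuclear receptor:RXRα heterodimers (3:1 NR:RXRα, mostly 270:90 nM) or homodimers were incubated for 1 h in PBS with 2% milk and no ligand, then detected with Alexa488 antibodies. Fluorescence from o1-orientation probes (~5 replicates averaged) was converted to z-scores against 500 random hg19 background probes. Variable regions are seed direct-repeat (DR0–DR5) sites, all their single-nucleotide variants and half-site ablations.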

Sequence	PBM binding z-score
TAGGCTAGGTCATGCGGGCCAGTATAGTGTCGGC	2.63
ACTCGGAGGACAAAGCTCAGAGCTACGCCAGTGA	-0.859
GGAACGAGGGCAAAGTTGATTGCATCTGTCGACG	1.34
CCGAGCAGGCCAGGGTCACTCAAGCATTTCGCTT	2.6
ACTCGCAGGCCAAGTTTGGGTCACTCAAACAAAG	0.787
CGTCCAAGGTCAAGGCTAGGTCAGTGAAAGCATT	5.06
TGAATGAGGTAAAAGATCAGGGAACGTGGCGTCG	-0.131
ATCTTTAGGTAACCAAGTTCAGTGAATGCCGAAC	4.36
GATACAGGGTCCAGGCCAGAGTACGCGTATTGAT	-0.0532
ACAGACAGCTGATGAAGGTAACTCAGGCTATCAT	-0.282
TATGCTAGGTCAGTTGGTCAGCTAACGAGCTGCC	0.137
AATACCGGGTCACTAGGCCAGAGTAGGTACGAAT	3.03
CCTTCTAGGTCATGGTCAGCTAATCTACAGTATG	2.07
GCAGACAGGTGAAACGCAGGTATCTCAGGGTGGC	-0.475
CCTCGGAGGACAACACGAGGTCAGAGCTGCCAGA	2.72
TTACCAAGGTTAAGGTCGTTGATCCCTCTGTAGA	3.3
TTACCAAGGTGAGCTGAGGTCGATGATCCAACTC	2.51
GCAACGAGGGCATTCGAGTTGATAGCATGGCGAT	3.57
ACAGACAGGCGATGAAGGTAACTCAGGCTATCAT	-0.262
CCTACTCGGCCATCAGGTCATTGATATCAACGTT	2.37

Sequence	PBM binding z-score
GCTTGTAGATCAAGGTTAAGAATGACTAAGCTAA	0.0818
GCTAGCAGGCCATTTGGGTCACGCAATGACGGGC	1.61
ATATGTAGGTTATTGGGTCATTCAGTTTGCGCAT	4.55
ATTTGTAGGTTAAGGGTCATTCAGGTTGGTTCGC	6.08
TCATATAGGTAAAAGTGAAAGTCGAACGATATGA	0.265
CTAGACAGGTGAAAGGTAACTCAGTCTGGTACGC	0.828
TGAATGAGGTTAAAGATCAGGGACCGTGGCGTCG	1.77
TCGAGTAGGTCACCAATGGGGCATTCAGCTTTCT	2.62
TGAAGGAGGTTATAAGATCAGGGAACGTTGCAAA	0.323
ATCTATAGGTAACAAGTTCAGTGAAAGAGAGGAC	2.43
TTTTGTAGATCAGCAGGTTAAGAAAGCTGGCCAA	0.0929
ATATGTAGGTTACATCCGGGTCATTCACGCTATG	4.35
CAGACTAGGTCAGGGCCAGTATAGGAGGAACGTT	-0.0309
TAGCCTAGGTCATTCAAGGGCCAGTATAGAAAGC	2.89
CGTCCAAGGTCAGGAGGTCAGTGAAAGCGACGTG	4.66
TGTCAAAGTTCAAAGGTAACGAAAGTATCCACAC	5.07
AGAACGAGGTTATACGTAGATCAGGGAAGAAAGT	1.08
ACTATCAGTTGACTTAGGGCAACCGATACGACGC	0.408
CCGCGTAGGTTATGGGGCATTCAGGCAACGGTGA	-0.207
CGTCAAAGTTCAACTAAGGTATCGTAAAGCACGC	4.28
